Consider 40 compounds from PubChem BioAssay (Tox21).

Unmarked numbers belong to inactive results. Where a call stands in place of a potency, no number is given. Active and inactive are the calls of the source. Calls follow the shape of the dose curve; as a rule, active = well fitted activation curve with a large enough effect in the repeat runs; inconclusive = weak or mixed curves; inactive = flat fitted curve, though single readings scatter.
Potency is read from the fitted curve at half-maximal effect.

This experiment in a line: A CellTox Green Cytotoxicity Assay to monitor cytotoxicity in HepG2 cells - 0 hour (AID 1224882). Also: nearly all actives have a fitted effect of over 35% in size. The note with it: CellTox Green fluorescence; series mostly up to 76.8 µM. An excerpt:
National Center for Advancing Translational Sciences [NCATS]
NIH Chemical Genomics Center [NCGC]
U.S. Environmental Protection Agency [EPA]
National Institutes of Environmental Health Sciences [NIEHS]
National Toxicology Program [NTP]
Cell-based models are critical for drug discovery. Determining the natural cytotoxic effects resulting from test compounds is an essential research activity. A CellTox Green Cytotoxicity Assay to monitor cytotoxicity in real time of continues cell culture during 40 hours of the compound treatment was used to screen Tox21 10K library compounds in HepG2 cells. CellTox Green Cytotoxicity Assay is a nonlytic, homogeneous, biofluorescent method to measure cytotoxicity in cell culture after experimental manipulation. The assay system uses a proprietary asymmetric cyanine dye that is excluded from viable cells but preferentially stains the dead cell's DNA. […] Viable cells produce no appreciable increases in fluorescence. Therefore, the fluorescence signal produced by the binding interaction with dead cell DNA is proportional to cytotoxicity.
The mixture of HepG2 cell suspension and reagents were dispensed at 600cells/6 ul/well in 1536-well tissue culture treated black solid bottom plates using a Multidrop dispenser. After the assay plates were incubated at a 37 C/5% CO2 incubator for 5 hours, 23 nL of compounds dissolved in DMSO, positive and negative controls was transferred to the assay plate by a pintool work station. The plates were incubated at 37 C for 40 hours. The fluorescence intensity were measured at 0h, 8h, 16h, 24h, 32h and 40h time points using ViewLux plate reader during compound treatment.
For the compound `CCOC(=O)C1=C(C)NC(C)=C(C(=O)OCC)C1c1ccccc1/C=C/C(=O)OC(C)(C)C`, the Potency result was “inactive”.
On to `CCCCCCCOC(=O)c1ccccc1C(=O)OCCCCCCC`, for which the Potency entry was “inactive”.
As to `CC1(C)C(=O)N(CO)C(=O)N1CO`, the Potency result was “inactive”.
The same measure, in the same setting: next, `C=CC(C)(CCC=C(C)C)OC(=O)/C=C/c1ccccc1` (stereo not given): 27.5 µM (active); `COc1ccccc1C=O`: “inactive”.
Turning to `Cc1cc(C)c(C=O)c(C)c1`, the Potency result was “inactive”.
Consider `C/C=C/c1ccc(OC)c(OC)c1`, for which the Potency result is “inactive”.
On to `C[C@]12CC[C@H]3C(=CCc4cc(O)ccc43)[C@@H]1CCC2=O`, for which the Potency entry was “inactive”.
Consider `C=CC(=O)OCCC#N`, for which the Potency entry is “inactive”.
The same measure, in the same setting: the same measure for `O=C1NCCN1CCN1CCC(c2cn(-c3ccc(F)cc3)c3ccc(Cl)cc23)CC1`: “inactive”.
Consider `CC1(C)COCN1`, for which the Potency entry is “inactive”.
Regarding `CCC(=O)OCCc1ccccc1`, the Potency entry was “inactive”.
As to `CC=O`, the Potency entry was “inactive”.
Consider `Cc1cn[nH]c1`, for which the Potency result is “inactive”.
As for `CCCCCCCCCCCCCc1ccccc1`, the Potency result is “inactive”.
On the same count and under the same terms, the same measure for `CC(=O)C=O`: “inactive”; for `Cn1cccc1`: “inactive”; for `NC(=O)C(=O)N/N=C/c1ccc([N+](=O)[O-])o1`: “inactive”.
Consider `Cc1cc(Nc2ccc(O)cc2)ccc1N`, for which the Potency result is “inactive”.
Consider `CCCCCCCCCCOCC(O)CN` (stereo not given), for which the Potency result was “inactive”.
Take `O=C[C@H](O)[C@H](O)[C@H](O)CO`: the Potency result was “inactive”.
In the case of `COc1ccc(C#N)cc1`, the Potency entry was “inactive”.
Take `CCC(C)c1cc([N+](=O)[O-])cc([N+](=O)[O-])c1OC(=O)OC(C)C` (stereo not given): the Potency entry is “inactive”.
Still for that read-out and setting: the same measure for `CC1=CCC(=O)O1`: “inactive”; for `Cc1occc1SSc1ccoc1C`: “inactive”; for `C/C=C/C(=O)Oc1c(CCCCCC(C)C)cc([N+](=O)[O-])cc1[N+](=O)[O-]`: “inactive”.
`CN(C)c1ccc(N=Nc2ccccc2C(=O)O)cc1`: the Potency entry was “inactive”.
Regarding `OCCCc1cccnc1`, the Potency result is “inactive”.
As for `CNC(=S)NN`, the Potency result is “inactive”.
`CCCCN(C)C`: the Potency entry is “inactive”.
As to `O=C(Oc1ccccc1)c1cccc(C(=O)Oc2ccccc2)c1`, the Potency result is “inactive”.
Same read-out and setting: next, `CNC(=O)c1cc(Oc2ccc(NC(=O)Nc3ccc(Cl)c(C(F)(F)F)c3)cc2)ccn1`: “inactive”; `CCCCOC(=O)C(C)CC` (stereo not given): “inactive”; `CCCCCCCCC(C)=O`: “inactive”.
On to `CC(=O)c1ccccc1N`, for which the Potency result was “inactive”.
For the compound `O=C1c2c(O)ccc([N+](=O)[O-])c2C(=O)c2c([N+](=O)[O-])ccc(O)c21`, the Potency entry is “inactive”.
As to `c1cc2c3c(c1)ccc1cccc(c13)C2`, the Potency result is “inactive”.
Take `Clc1ccc(C(c2ccccc2Cl)C(Cl)Cl)cc1` (stereo not given): the Potency result was “inactive”.
In the case of `CCCCCCOc1ccc(O)cc1`, the Potency entry was “inactive”.
Consider `C=CC(=C)CC/C=C(\C)CCC=C(C)C`, for which the cytotoxicity was -7.07% [at 15.8 µM].
